From the supplement of paper PMC3334620
The full ranking holds about 33,000 sequences; the median of “E-score (-0.5 to 0.5)” is about -0.041, and the highest 2% start at about 0.37. The full list was thinned out, with the highest values kept by preference.

Molecular target: T1, Ecm22 (UniProt Q05958)
T1 sequence: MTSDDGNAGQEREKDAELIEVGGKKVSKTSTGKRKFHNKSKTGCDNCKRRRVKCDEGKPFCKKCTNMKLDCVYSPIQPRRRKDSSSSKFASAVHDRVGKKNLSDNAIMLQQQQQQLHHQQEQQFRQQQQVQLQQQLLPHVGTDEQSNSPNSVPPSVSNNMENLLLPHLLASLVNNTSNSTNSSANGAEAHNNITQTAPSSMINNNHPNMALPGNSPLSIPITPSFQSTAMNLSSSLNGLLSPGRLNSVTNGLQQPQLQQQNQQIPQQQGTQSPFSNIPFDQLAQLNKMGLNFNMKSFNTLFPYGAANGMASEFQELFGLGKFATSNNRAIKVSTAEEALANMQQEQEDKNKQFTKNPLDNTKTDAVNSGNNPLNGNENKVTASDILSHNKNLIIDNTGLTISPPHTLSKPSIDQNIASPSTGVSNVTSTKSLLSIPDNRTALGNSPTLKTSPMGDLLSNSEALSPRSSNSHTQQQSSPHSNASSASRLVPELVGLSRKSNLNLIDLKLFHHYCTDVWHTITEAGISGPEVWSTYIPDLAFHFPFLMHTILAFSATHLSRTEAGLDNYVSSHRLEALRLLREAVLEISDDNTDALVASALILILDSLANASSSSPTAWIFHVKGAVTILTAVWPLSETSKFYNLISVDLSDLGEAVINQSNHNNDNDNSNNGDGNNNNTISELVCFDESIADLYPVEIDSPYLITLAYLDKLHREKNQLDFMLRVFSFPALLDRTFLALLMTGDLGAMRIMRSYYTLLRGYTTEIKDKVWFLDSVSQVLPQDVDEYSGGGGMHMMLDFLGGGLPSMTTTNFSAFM
Experiment: PBM E-score (8-mer binding enrichment) (E-score (-0.5 to 0.5)); higher = stronger / more preferred TF binding
Details: protein concentration: 200 nM; construct: GST-full length
Procedure: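 Universal 'all 10-mer' protein binding microarrays (Agilent AMADID 015681) probed with GST-tagged S. cerevisiae TFs (full-length or DBD) made by in vitro transcription/translation (PURExpress), about 100-200 nM. Bound TF was detected with fluorescent anti-GST. Each ungapped 8-mer (which stands for itself and its reverse complement) is scored by the PBM enrichment score (E-score), a modified Wilcoxon-Mann-Whitney statistic from -0.5 to +0.5, computed with the Universal PBM Analysis Suite. Scale: above 0.35 generally sequence-specific binding.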

Sequence | PBM E-score
AAACCTTA | 0.0879
ACCCTACC | -0.0742
ATCACAAG | -0.0512
AGACGGCG | -0.0146
ATTTTACG | 0.392
AGGACCCT | -0.235
CGCCAGTC | 0.014
ATCGTTAA | 0.403
GCACCGTA | 0.371
GAATCGCA | -0.0229
AGTGTACA | -0.0734
CATACCAG | -0.0569
CATACAAA | -0.0105
AAGTCGTG | -0.0717
ATTCTAAC | -0.0713
CCTACGAG | 0.339
AAGGAACC | 0.0815
CGGGTACG | 0.452
TAACGAGA | 0.369
TCCAGGGA | -0.173
TCATACAA | -0.115
CGAACCCA | 0.167
GCGTGGGA | 0.0285
ATTCGTAA | 0.405
ATACGTAT | 0.374

Sequence | PBM E-score
AAGCTGCA | -0.0356
AATACCGG | -0.042
GACGTAAC | -0.079
CGATCTAA | 0.0461
GCGTAGAA | -0.0103
GACGACGA | 0.0563
ACGTTCAA | 0.188
ATAGTATG | 0.0828
ACGAGGCT | 0.382
AACGGCGT | 0.242
CAAACGAA | 0.438
ACACGAAA | 0.224
CCATTTTC | -0.105
GGGTATAC | 0.15
GCGAACGA | 0.397
CCGCAACC | -0.176
AACGTTTA | 0.319
ACAAGCCG | -0.0164
AACGATAC | 0.389
ACGTTTAA | 0.365
CACCATGG | -0.173
CCCGGTAC | 0.078
TGAACGCA | 0.0733
ATGAGAGG | -0.151
ACATCTTG | -0.0408

Sequence | PBM E-score
CAAAACGA | 0.278
ACGTATTC | 0.144
CACGAGGC | 0.171
CTTTGGCA | -0.144
AACTAACG | 0.141
ATGGTACA | -0.122
CCTCGTGC | 0.0902
TCCGAACA | 0.0654
AATTCTAT | -0.104
AAAGTGTT | -0.0118
GCAACGAA | 0.406
GTTTACGA | 0.46
AGGGTTAA | -0.0692
GCGTCGCA | 0.23
CGAAGGCG | 0.124
GTACGAAC | 0.475
TCGCTTAA | 0.394
GTATCGAC | 0.165
ACGAATTC | 0.269
CATTACGA | 0.289
ATTGCTTC | 0.0317
CGAACGCC | 0.0398
CTTGTGAA | -0.226
CAACGAGG | 0.343
GCAGGCCA | -0.00078

Sequence | PBM E-score
ACTCGTAG | 0.34
ATTCTAAA | 0.095
TAAACGAA | 0.488
CGGCGACG | 0.0233
CGTTTAAA | 0.453
CTACCCAG | -0.0541
TCCTGAAA | -0.00548
TCACCAAA | 0.0237
CTTTTCCA | -0.271
CGGTTTTA | 0.072
AAAGAAGT | -0.0866
ATTGTACC | 0.00485
AAGAGTAG | -0.211
GGCTACCA | -0.2
ATGTATAC | 0.179
ATGCTGAG | -0.31
AGAGTCAG | -0.111
CCACCCGC | -0.0883
CGCGTATC | 0.232
CGATCGTA | 0.437
ACGACCAA | 0.371
GAGTACAA | 0.0511
ATGCAGAC | -0.0112
CCTGTACG | 0.4
CCCGTCCG | -0.309

Sequence | PBM E-score
GTATAAAA | 0.335
CACGATGA | 0.19
AGTCGCTC | 0.177
AGAGGCCA | -0.203
AAACGCTT | 0.00074
GCACGGGA | 0.0895
GGAGTGCA | 0.0316
ACGCGAGA | 0.281
ATACGAGC | 0.49
GCTCGTAC | 0.486
ACGAGTTA | 0.422
AGCCAATG | -0.141
AGGGTTAT | -0.0839
GCAACGAC | 0.417
GAACCGGC | -0.0167
TTAATAAA | 0.169
AGAGTACG | 0.257
AGACGAAG | 0.0703
AGACCGCA | -0.0494
CGTTCAAA | 0.361
AAGCCGAG | 0.0901
AGTTACGG | 0.138
ACGATACG | 0.383
GGAACGCC | 0.051
ACAGCACC | -0.276

Sequence | PBM E-score
TCCAATCA | -0.115
TCGGATAA | 0.372
CGAGTACG | 0.392
TAACGATA | 0.367
GCCCGGCC | -0.229
ACGAGGCC | 0.376
ACGAGCCG | 0.389
GGCCTCCC | -0.0791
CGGCGTAG | -0.00106
AATTTACG | 0.303
ACGACCCT | 0.331
ACCGAGCG | 0.292
GGTTCATA | 0.0139
GAAACGGA | 0.256
CTTTACCA | -0.226
AGCGACCT | 0.0578
CGGCTCCC | -0.0756
ATCGAGAG | 0.0766
ATCGCATA | 0.289
GGCTACAA | 0.042
ACGTACCC | 0.295
CCGGAACG | 0.445
ACGATCGG | 0.274
CTACGAAC | 0.369
GACGAATC | 0.106

Sequence | PBM E-score
GCTTACAA | -0.144
AAACGCTG | 0.0348
GTAGCAAA | 0.0111
AACGACGA | 0.444
CCTAAACC | -0.00691
ATACGAAG | 0.466
CATACGGA | 0.362
GACACCCA | -0.171
ACGATCAG | 0.224
AGTTCCTA | 0.102
ACCGTATA | 0.459
ATTTATAA | 0.0523
AGTTCCAG | -0.172
AGAACCCC | -0.179
ATACGGTA | 0.383
TACGACAA | 0.455
AACGACCG | 0.407
AGGAACAG | -0.257
ACCTTCGG | 0.188
ACGTATCG | 0.192
AACGAGAC | 0.451
TTAGGGAA | -0.0515
CAAGACTC | -0.126
AGTCCGGC | -0.138
